Rows were chosen to be rich in hits. Some 21% of all compounds tested hit in one or more screens of this group.
NS1 function inh: inhibitors of influenza NS1 protein function. Potency, µM (top dose mostly 46.1 µM), for the others: top-dose activity, positive = more growth. AID 2326. hit rate 0.4% among 270,000; further: potency means the concentration at half of the fitted maximal effect; actives are rising curves; nearly all actives have a fitted effect of over 50% in size
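Recovery from NS1-induced slow growth read by OD600 in budding yeast switched to galactose assay medium (pH 6.0, -URA) at 1:100 dilution. Compound 23 nl per well; the matching strain lacking NS1 serves as control.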
Pf growth 96h: P. falciparum growth inhibition at 96 hours; P. falciparum luciferase reporter growth, 96 h; hit rate 6.9% among 320,000; Potency, µM (titrated, usually from 28.7 µM), for inactives: at the top dose activity change, negative = inhibition, most hits filed as inhibitors; active means well fitted inhibition curve with a large enough effect; inconclusive means small, poorly fitted or top-dose-only effect, or another doubt; inactive means no such curve, though single readings can be large or run the other way; further: potency means the concentration at half of the fitted maximal effect; on the % scale 0 is the no-effect control and ±100 the full control effect
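Erythrocytes infected with luciferase-expressing P. falciparum were dispensed at 2% hematocrit and 0.05% parasitemia (final), then incubated with compounds 96 hours at 37 C in 5% CO2. Luminescence after detection reagent addition reported growth.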
Pf growth 48h: inhibits P. falciparum growth in the first generation, 48 h; P. falciparum luciferase growth in erythrocytes, 48 h; Potency, µM (top dose mostly 28.7 µM), for inactives: at the highest dose activity change, negative = inhibition, most hits filed as inhibitors; hit rate 5.9% among 310,000; active means well fitted inhibition curve with a large enough effect; inconclusive means small, poorly fitted or top-dose-only effect, or another doubt; inactive means no such curve, though single readings can be large or run the other way; further: potency means the concentration at half of the fitted maximal effect; on the % scale 0 is the no-effect control and ±100 the full control effect
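Parasite viability was followed by luminescence of a genomically integrated firefly luciferase. Cultures held 0.1% parasitemia at 2% hematocrit (final), incubated under 5% CO2 at 37 C.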
Shiga toxin inh: inhibitors of Shiga toxin in Vero cells | Vero cells, Shiga toxin protein synthesis inhibition reporter | inhibition, % at 38.7 µM | hit rate 9.2% among 290,000; in the data active means inhibition mostly above about 28%, no sharp cut-off; inactive means mostly below about 43%; further: 0% is about no effect
SARS PLP yeast: SARS-CoV PLP inhibition in yeast. S. cerevisiae expressing SARS-CoV PLpro, growth rescue. Potency, µM (doses to about 32.9 µM), inactives show top-dose activity, positive = growth rescue, usual class: activators. hit rate 0.19% among 330,000. AID 485353; further: potency means the concentration at half of the fitted maximal effect; 0% is about no effect; nearly all actives have a fitted effect of over 55% in size
CHX counter: counter-screen hit for Shiga toxin inhibitors, cycloheximide; cell reporter, cycloheximide protein synthesis inhibition counterscreen; max response, %; hit rate 12% among 300,000; in the data active means max response mostly above about 13%, no sharp cut-off; inactive means mostly below about 14%; further: read at 38.3 µM for the half of the compounds with a filed dose; 0% is about no effect
* marks the source's active call; other numbers are inactive results; [ ] = dose if it differs, or a comment. Unless noted, the call rests on the fitted dose curve.

What do the screens show for `CN1CCN(CC#Cc2ccccc2)CC1CCO` (configuration not stated)?
NS1 function inh: 7%; Pf growth 96h: 4.1µM*; Pf growth 48h: 1%; Shiga toxin inh: -2; SARS PLP yeast: -9%; CHX counter: -1

Results for COc1ccc(NC(=O)CN2CCC(C)CC2)c([N+](=O)[O-])c1 ?
NS1 function inh: 2%; Pf growth 96h: 82%; Pf growth 48h: 65%; Shiga toxin inh: 33; SARS PLP yeast: 1%; CHX counter: 22*

Results for Cc1ccc(NC(=S)N2CCN(S(C)(=O)=O)CC2)cc1 ?
NS1 function inh: 1%; Pf growth 96h: 10µM*; Pf growth 48h: 39%; Shiga toxin inh: -5; SARS PLP yeast: 10%; CHX counter: -1

How did c1ccc(CC2CCN(Cc3ccccn3)CC2)cc1 do in these assays?
NS1 function inh: 1%; Pf growth 96h: -11%; Pf growth 48h: inconclusive; Shiga toxin inh: 15; SARS PLP yeast: 0%; CHX counter: 5

Results for Cc1ccc(C(=O)Oc2oc(-c3ccco3)nc2C=Nc2ccc(Cl)cc2)cc1 ?
NS1 function inh: -37%; Pf growth 96h: 23%; Pf growth 48h: 15%; Shiga toxin inh: 99*; SARS PLP yeast: -28%; CHX counter: 36*

What do the screens show for `CN1CC(=O)N(CC(=O)Nc2cc(Cl)cc(Cl)c2)C1=O`?
Pf growth 96h: 22%; Pf growth 48h: inconclusive; Shiga toxin inh: -7; SARS PLP yeast: -2%; CHX counter: -1

How did N#Cc1c(/N=C/c2ccc(-c3ccccc3C(=O)O)o2)sc2c1CCCC2 do in these assays?
NS1 function inh: -2%; Pf growth 96h: -3%; Shiga toxin inh: 111*; SARS PLP yeast: 1%; CHX counter: 60*

How did O=C(COc1ccccc1Cc1ccccc1)NCCCN1CCOCC1 do in these assays?
NS1 function inh: -2%; Pf growth 96h: -7%; Pf growth 48h: -22%; Shiga toxin inh: -3; SARS PLP yeast: 0%; CHX counter: -4

How did CCCn1cc(S(=O)(=O)c2ccc(OC)cc2)c(=O)c2cc(OC)ccc21 do in these assays?
NS1 function inh: 3%; Pf growth 96h: 13%; Pf growth 48h: -4%; Shiga toxin inh: 4; SARS PLP yeast: 3%; CHX counter: -1

What do the screens show for `Cc1nccn1CCOc1ccccc1Cl`?
NS1 function inh: inconclusive; Pf growth 96h: 274%; Pf growth 48h: -30%; Shiga toxin inh: 10; SARS PLP yeast: 5%; CHX counter: 2

How did Cn1cccc1C(=O)OCC(=O)c1c[nH]c2ccccc12 do in these assays?
SARS PLP yeast: -4%

How did CCN(CC)c1ccc(N=Cc2c(C)[nH]c3ccccc23)cc1 do in these assays?
NS1 function inh: -7%; Pf growth 96h: 4.7µM*; Pf growth 48h: 1.9µM*; Shiga toxin inh: -2; SARS PLP yeast: -1%; CHX counter: -1

What do the screens show for `O=C(NCCCN1CCOCC1)C(=O)N/N=C/c1cccc2ccccc12`?
NS1 function inh: 1%; Pf growth 96h: 47%; Pf growth 48h: 12%; Shiga toxin inh: 7; SARS PLP yeast: 0%; CHX counter: -3

Results for O=C(c1cnn2ccccc12)N(Cc1ccco1)C1CCCC1 ?
NS1 function inh: -2%; Pf growth 96h: 10µM*; Shiga toxin inh: -6; SARS PLP yeast: -5%; CHX counter: 1

How did O=C(c1ccc2c(=O)n(Cc3ccc4c(c3)OCO4)c(=O)[nH]c2c1)N1CCN(c2ccccc2)CC1 do in these assays?
NS1 function inh: 10%; Pf growth 96h: 12µM*; Pf growth 48h: -9%; Shiga toxin inh: -4; SARS PLP yeast: -5%; CHX counter: -3

How did CCc1ccc(NC(=S)NCc2cccnc2)cc1 do in these assays?
NS1 function inh: -4%; Pf growth 96h: 8%; Pf growth 48h: 3%; Shiga toxin inh: 5; SARS PLP yeast: 0%; CHX counter: 10

How did C=CCN(CC=C)C(=O)C1CCN(Cc2ccc(OCc3ccccc3)cc2)CC1 do in these assays?
NS1 function inh: -56%; Pf growth 96h: 26%; Pf growth 48h: inconclusive; SARS PLP yeast: 9%; CHX counter: 18*

How did Fc1ccccc1Nc1nc(Cl)nc(Cl)n1 do in these assays?
Pf growth 96h: 77%; Pf growth 48h: 10%; Shiga toxin inh: -13; SARS PLP yeast: -5%; CHX counter: -6

How did CCCOc1ccc2c(C)c(CC(=O)OC)c(=O)oc2c1 do in these assays?
NS1 function inh: 4%; Pf growth 48h: 22%; Shiga toxin inh: 52*; SARS PLP yeast: -3%; CHX counter: 31*

What do the screens show for `O=[N+]([O-])C(Br)(CO)CO`?
Pf growth 96h: 11%; Pf growth 48h: 5%

How did O=C(Cn1c(-c2ccccc2)c[n+]2ccsc12)c1ccc([N+](=O)[O-])cc1 do in these assays?
NS1 function inh: 19%; Pf growth 96h: inconclusive; Pf growth 48h: 11%; Shiga toxin inh: 71*; SARS PLP yeast: 1%; CHX counter: 21*

What do the screens show for `OC1CCN(C(c2ccc3ncccc3c2)c2nnnn2C2CCCCC2)CC1` (configuration not stated)?
NS1 function inh: -7%; Pf growth 96h: 0%; Pf growth 48h: inconclusive; Shiga toxin inh: 18; SARS PLP yeast: -1%; CHX counter: -6

What do the screens show for `Cc1cc(C)n(CCc2nc(-c3ccco3)cs2)n1`?
NS1 function inh: 7%; Pf growth 96h: -39%; Shiga toxin inh: 24; SARS PLP yeast: 5%; CHX counter: -1

Results for CC(C)[C@@H](CSc1ccccc1)N1CCN(Cc2ccccc2)CCC1=O ?
NS1 function inh: -26%; Pf growth 96h: -8%; Pf growth 48h: 15µM*; Shiga toxin inh: -3; SARS PLP yeast: 2%; CHX counter: -2

Assay outcomes as filed in PubChem.
